Measurements as given in the antibiotic and cytotoxicity screens of Wong et al. (2023).
The campaign covered roughly 39,000 compounds. About 1,500 (3.8%) were called active. Many of the other results were omitted from the sample, so actives are more common in it than they were.

Each compound was assayed on HSkMC (human skeletal muscle cells) (assay: cytotoxicity call (relative viability < 0.9)). Details: 10 µM.
`C[C@H]1CN([C@@H](C)CO)C(=O)c2cccc(NC(=O)Nc3ccc(C(F)(F)F)cc3)c2O[C@@H]1CN(C)C(=O)Nc1ccc(F)cc1` was tested, and the cytotoxicity call was “inactive”.
For `O=C(C[C@H]1CC[C@@H]2[C@H](COC[C@@H](O)CN2S(=O)(=O)c2cccc(Cl)c2)O1)N1CCOCC1`, the cytotoxicity call was “inactive”.
With `COc1cc(/C=C/C(=O)N2CCC=CC2=O)cc(OC)c1OCCOCCOCCOCCC(=O)OC(C)(C)C` the cytotoxicity call was “active”.
`C[C@@H]1CN([C@@H](C)CO)C(=O)c2cc(NC(=O)Nc3ccccc3)ccc2O[C@@H](C)CCCCO[C@@H]1CN(C)Cc1ccc(C(F)(F)F)cc1` was tested, and the cytotoxicity call was “inactive”.
With `C[C@@H]1CN([C@H](C)CO)S(=O)(=O)c2ccc(C#C[C@@H](C)O)cc2O[C@H]1CN(C)C` the cytotoxicity call was “inactive”.
For `C[C@@H]1CN([C@H](C)CO)C(=O)c2c(c3ccccc3n2C)-c2ccccc2CO[C@H]1CN(C)C(=O)Nc1cccc(C(F)(F)F)c1`, the cytotoxicity call was “inactive”.
For `COc1ccc(S(=O)(=O)Nc2ccc3c(c2)C(=O)N([C@H](C)CO)C[C@H](C)[C@@H](CN(C)Cc2ccc(C(F)(F)F)cc2)OCCCC[C@H](C)O3)cc1`, the cytotoxicity call was “inactive”.
`CC[C@@H](C)NCCCCOc1ccc(Cl)cc1C(C)(C)C` was tested, and the cytotoxicity call was “active”.
In the case of `C[C@@H]1CCCCO[C@H](CN(C)C(=O)Nc2cccc3ccccc23)[C@@H](C)CN([C@@H](C)CO)C(=O)c2cc(NC(=O)Nc3ccc(C(F)(F)F)cc3)ccc2O1`, the cytotoxicity call is reported as “inactive”.
`COC(=O)Cn1c(=N)n(C)c2ccccc21` was tested, and the cytotoxicity call was “inactive”.
For `C[C@H]1CN([C@@H](C)CO)C(=O)c2cccc(NC(=O)Nc3ccc4c(c3)OCO4)c2O[C@H]1CN(C)Cc1ccc(C(F)(F)F)cc1`, the cytotoxicity call was “inactive”.
`C[C@H](CO)N1C[C@H](C)[C@H](CN(C)S(=O)(=O)c2ccc(F)cc2)Oc2cc(C#Cc3ccncc3)ccc2S1(=O)=O` was tested, and the cytotoxicity call was “inactive”.
`C[C@@H]1CN([C@H](C)CO)C(=O)c2cc(NS(=O)(=O)c3ccc(F)cc3)ccc2O[C@@H]1CN(C)Cc1ccc(Oc2ccccc2)cc1` was tested, and the cytotoxicity call was “active”.
For `C[C@H]1CN([C@@H](C)CO)C(=O)c2cccc(NC(=O)Nc3ccc(C(F)(F)F)cc3)c2O[C@@H]1CN(C)S(=O)(=O)c1ccc(F)cc1`, the cytotoxicity call was “inactive”.
For `C=C1C(=O)OC2CC3(C)CCCC(C)C3=CC12` (configuration not stated), the cytotoxicity call was “active”.
With `COc1ccc(S(=O)(=O)N(C)C[C@H]2Oc3ccc(N(C)C)cc3C(=O)N([C@@H](C)CO)C[C@@H]2C)cc1` the cytotoxicity call was “inactive”.
In the case of `C[C@H]1CCCCO[C@H](CN(C)S(=O)(=O)c2ccc(Cl)cc2)[C@@H](C)CN([C@@H](C)CO)C(=O)c2cc(NS(=O)(=O)c3ccc(Cl)cc3)ccc2O1`, the cytotoxicity call is reported as “inactive”.
In the case of `Cc1ccc(S(=O)(=O)Nc2ccc3c(c2)CC(=O)N([C@H](C)CO)C[C@H](C)[C@@H](CN(C)Cc2ccncc2)O3)cc1`, the cytotoxicity call is reported as “inactive”.
With `NS(=O)(=O)c1ccccc1` the cytotoxicity call was “inactive”.
For `Cc1noc(C)c1NC(=O)Nc1ccc2c(c1)C(=O)N([C@@H](C)CO)C[C@H](C)[C@@H](CN(C)S(=O)(=O)c1ccc(Cl)cc1)OCCCC[C@@H](C)O2`, the cytotoxicity call was “inactive”.
In the case of `Cc1ccc(S(=O)(=O)Nc2ccc3c(c2)C(=O)N([C@@H](C)CO)C[C@@H](C)[C@@H](CN(C)C(=O)Nc2cccc4ccccc24)OCCCC[C@H](C)O3)cc1`, the cytotoxicity call is reported as “inactive”.
In the case of `COC(=O)C[C@@H]1CC[C@@H]2[C@H](COC[C@H](O)CN2S(=O)(=O)c2ccc(F)cc2)O1`, the cytotoxicity call is reported as “inactive”.
